Inconclusive results are not listed. Where a call stands in place of a potency, no number is given. A number with no mark means an inactive call. Active and inactive are the calls of the source. The call rests on the fitted dose curve; in most records, active means well fitted inhibition curve with a large enough effect; inconclusive means small, poorly fitted or top-dose-only effect; inactive means no such curve, though single readings can be large or run the other way. Where a SMILES comes first, the peptide text is derived from it.

The subject of experiment [1] is Zika virus NS2B-NS3 protease (unlinked complex). Briefly: Primary screen GU Rhodamine qHTS for Zika virus inhibitors: Unlinked NS2B-NS3 protease assay (AID 1347159). Further: nearly all actives have a fitted effect of over 60% in size. A digest of the protocol:
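Compounds, tested up to 114 microM, were incubated for 15 minutes with 25 nM unlinked NS2B-NS3 protease at pH 8.0. Cleavage of 1.5 microM Rhodamine110 substrate was then followed by fluorescence for 15 minutes.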
A general note: qHTS replaces the single test concentration by a dilution series.

Experiment [2] concerns Zika virus NS2B-NS3 protease (linked construct). Briefly: Primary screen NINDS Rhodamine qHTS for Zika virus inhibitors (AID 1347160). Further: nearly all actives have a fitted effect of over 55% in size. A digest of the protocol: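 Percent inhibition, normalized to uninhibited and enzyme-free controls, is fitted to a 4-parameter Hill equation. Fluorescence change comes from a 15-min cleavage of 1.5 microM bis-peptide Rhodamine110 substrate by 25 nM linked NS2B-NS3 at room temperature.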

Turning to `COc1ccc([C@H]2OC[C@H]3[C@@H]2CO[C@@H]3c2ccc(O[C@@H]3O[C@H](CO)C(O)[C@H](O)[C@H]3O)c(OC)c2)cc1OC` (stereo partly drawn), the Potency result in experiment [1] and in experiment [2] was “inactive” in each case.

Regarding `Nc1c(-c2ccccc2)nc(Cl)c2c(O)n[nH]c(=O)c12`, the Potency result in experiment [1] and in experiment [2] was “inactive” each time.

As to `O=C(Nc1ccn(Cc2c(F)cccc2C(F)(F)F)n1)c1c(F)cccc1F`, the Potency result in experiment [1] and in experiment [2] was “inactive” throughout.

As to `CC12CC34CC(O)C5C(CO)(CO)CC(=O)CC5(C)C3CC1C2C4` (stereo not drawn), the Potency result in experiment [1] and in experiment [2] was “inactive” each time.

With `COc1cc(O)cc2c1C(=O)OC(C)C2` (stereo not drawn), the Potency entry in experiment [1] and in experiment [2] was “inactive” throughout.

With `CC(O)CCc1ccc(O[C@@H]2O[C@H](CO)[C@@H](O)[C@H](O)[C@H]2O)cc1` (stereo partly drawn), the Potency result in experiment [1] and in experiment [2] was “inactive” each time.

Consider `CC1(C)CC[C@]2(C(=O)O)CC[C@]3(C)C(=CCC4[C@@]5(C)C[C@@H](O)[C@H](O)[C@@](C)(CO)C5[C@H](O)C[C@]43C)[C@@H]2C1` (stereo partly drawn), for which the Potency result in experiment [1] and in experiment [2] was “inactive” each time.

For the compound `CC(=O)OC[C@]12[C@@H](OC(=O)c3ccoc3)C[C@@H]3[C@@H](OC(C)=O)[C@]1(OC3(C)C)[C@@](C)(O)C[C@H](OC(=O)c1ccoc1)[C@@H]2OC(=O)c1ccoc1`, the Potency entry in experiment [1] and in experiment [2] was “inactive” in each case.

As for `Cc1nc2ccccc2c(-c2ccc3c4c(ccnc24)CCO3)c1[C@H](OC(C)(C)C)C(=O)O`, the Potency entry in experiment [1] and in experiment [2] was “inactive” in each case.

As for `COC(=O)C(Cc1ccccc1)NC(=O)c1ccccc1` (stereo not drawn), the Potency entry in experiment [1] and in experiment [2] was “inactive” each time.

On to `C[C@@H]1C(=O)O[C@H](C)[C@H]1C[C@@H](O)[C@](C)(O)[C@H]1CC[C@@]2(O)C3=CC(=O)[C@@H]4C[C@@H](O)[C@@H](O)C[C@]4(C)C3CC[C@]12C` (stereo partly drawn), for which the Potency result in experiment [1] and in experiment [2] was “inactive” throughout.

For the compound `C=C1C2(C)CC3C4(C)C=CC(=O)OC(C)(C)C4CCC3(C)C1(C(=O)OC)C(=O)C(C)(O)C2=O` (stereo not drawn), the Potency result in experiment [1] and in experiment [2] was “inactive” in each case.

Turning to `C=CC1(C)CC2CCC3C(C)(C(=O)O)CCCC3(C)C2=CC1=O` (stereo not drawn), the Potency result in experiment [1] and in experiment [2] was “inactive” in each case.

With `CC(=O)OC1CC2(C)C(CCC(C)C23Cc2c(O)cc4c(c2O3)CNC4=O)C(C)(C)C1O` (stereo not drawn), the Potency entry in experiment [1] and in experiment [2] was “inactive” each time.

For `COc1cc(O)c2c(c1)C1(OC2=O)C(C)=CC(=O)C1O` (stereo not drawn), the Potency result in experiment [1] and in experiment [2] was “inactive” in each case.

Turning to `COc1cccc2c1c(O)c(C(=O)N(C)c1ccc(C(F)(F)F)cc1)c(=O)n2C`, the Potency entry in experiment [1] and in experiment [2] was “inactive” throughout.

As to `COc1cccc(C(=O)NCCNc2nc3cc(C)cc(C)c3cc2C#N)c1`, the Potency entry in experiment [1] and in experiment [2] was “inactive” in each case.

In the case of `C=C[C@H]1[C@H](O[C@@H]2O[C@H](CO)[C@@H](O)[C@H](O)[C@H]2O)OC=C(C(=O)OC)[C@H]1CC=O`, the Potency entry in experiment [1] and in experiment [2] was “inactive” each time.

For the compound `O=C(O)C(Cc1ccccc1)NC(=O)C1CCCN1` (stereo not drawn) (H-Pro-Phe-OH; configuration not given here), the Potency entry in experiment [1] and in experiment [2] was “inactive” throughout.

For `CC1(C)CC[C@]2(C(=O)O)CC[C@]3(C)C(=CCC4[C@@]5(C)C(=O)C[C@H](O)[C@@](C)(CO)C5CC[C@]43C)[C@@H]2C1` (stereo partly drawn), the Potency result in experiment [1] and in experiment [2] was “inactive” throughout.

Consider `CC1OC(O[C@@H]2[C@H](O)[C@@H](OC3OC(CO)C(O)C(O)C3O)[C@H](OC(=O)[C@]34CCC(C)(C)C[C@H]3C3=CCC5[C@@]6(C)CC[C@H](O[C@@H]7O[C@H](C(=O)O)[C@@H](O)[C@H](O[C@@H]8OC[C@@H](O)[C@H](O)[C@H]8O)[C@H]7O[C@@H]7O[C@H](CO)[C@H](O)[C@H](O)[C@H]7O)[C@@](C)(C=O)C6CC[C@@]5(C)[C@]3(C)C[C@H]4O)O[C@@H]2C)C(O)C(O)C1OC1OCC(O)C(O)C1O` (stereo partly drawn), for which the activity change, negative = inhibition in experiment [1] is 87.6% [at 19.1 µM]. The Potency result in experiment [2] was “inactive”.

With `O=C(O)c1cc(O[C@@H]2O[C@H](CO)[C@@H](O)[C@H](O)[C@H]2O)ccc1O`, the Potency result in experiment [1] and in experiment [2] was “inactive” throughout.

Consider `CCCNCCOc1ccc(NC(=O)c2c[nH]c3c2C(=O)CCC3)cc1F`, for which the Potency result in experiment [1] and in experiment [2] was “inactive” each time.

In the case of `CC(CCc1ccc(O)cc1)O[C@@H]1O[C@H](CO[C@@H]2OC(CO)[C@H](O)[C@H]2O)[C@@H](O)[C@H](O)[C@H]1O` (stereo partly drawn), the Potency result in experiment [1] and in experiment [2] was “inactive” throughout.

Regarding `COC(=O)Cn1nc(-c2cccc(OC)c2)c2ccccc21`, the Potency entry in experiment [1] and in experiment [2] was “inactive” throughout.

For `CS(=O)(=O)c1ccccc1N1CCN(c2nc3c(c(=O)[nH]2)CSCC3)CC1`, the Potency result in experiment [1] and in experiment [2] was “inactive” each time.

With `O=C(O)c1ccnc(-c2cc(C(=O)NCCc3ccccc3)ccn2)c1`, the Potency entry in experiment [1] and in experiment [2] was “inactive” each time.

`COc1cc(O[C@@H]2O[C@H](CO[C@H]3OC[C@](O)(CO)[C@H]3O)[C@@H](O)[C@H](O)[C@H]2O)cc(OC)c1O`: the Potency result in experiment [1] and in experiment [2] was “inactive” each time.

For `C=C1[C@H](OC(C)=O)[C@H]2[C@@H](OC(C)=O)C(C)C[C@]2(OC(C)=O)C(=O)[C@H](C)/C=C/C(C)(C)C(=O)[C@H](OC(=O)C(C)C)[C@H]1OC(C)=O` (stereo partly drawn), the Potency result in experiment [1] and in experiment [2] was “inactive” each time.

Source of the values: PubChem BioAssay (NCATS).
